PriA SSB inh: inhibitors of Klebsiella pneumoniae PriA binding to SSB C-terminal tail; AlphaScreen SSBct-PriA binding, biotinylated peptide; inhibition, % at 33 µM; 430,000 tested, 0.6% active; AID 1272365; in the data active means inhibition mostly above about 37%, no sharp cut-off; inactive means mostly below about 20%
VHR inh abs: inhibitors of human VHR1 phosphatase (DUSP3) | P51452 | recombinant VHR phosphatase, pNPP absorbance | inhibition, % at 13.3 µM | 290,000 tested, 0.52% active; in the data active means inhibition above about 50%
Target sequence (P51452 whole entry, looked up): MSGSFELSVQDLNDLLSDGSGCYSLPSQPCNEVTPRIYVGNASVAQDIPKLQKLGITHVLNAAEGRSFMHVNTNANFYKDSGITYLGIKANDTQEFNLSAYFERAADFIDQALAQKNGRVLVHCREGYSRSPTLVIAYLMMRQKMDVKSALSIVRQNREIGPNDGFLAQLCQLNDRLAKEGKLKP
Sa ugtP lethal: kills S. aureus RN4220 lacking UgtP | AID 1259309 | growth inhibition, % (concentration not given with the values) | S. aureus RN4220 ugtP deletion, OD600 growth, 16 h | 330,000 tested, 0.54% active; in the data active means growth inhibition above about 68%
Sa RN4220 lethal: kills Staphylococcus aureus RN4220 | S. aureus RN4220 growth, OD600, 16 h | inhibition, % (concentration not given with the values) | 330,000 tested, 0.33% active; in the data active means inhibition above about 85%
Mtb hypoxia inh: reduces hypoxia-regulated biosensor signal in M. tuberculosis; M. tuberculosis hypoxia-regulated fluorescent reporter, fluorescence; fluorescence inhibition, % (test concentration not listed); 300,000 tested, 0.1% active; in the data active means fluorescence inhibition mostly above about 23%, no sharp cut-off; inactive means mostly below about 17%
PfHsp40 rescue: restores yeast growth despite PfHsp40 toxicity; S. cerevisiae expressing PfHsp40, growth rescue, ATP luminescence; growth rescue, % at 12.5 µM; 340,000 tested, 0.68% active; AID 504582; in the data active means growth rescue above about 28%, passing the limit was not always enough;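 further: yeast W303a lacking pdr1 and pdr3 grown in galactose medium; growth measured after three days at 30 °C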
Of the large screens only hits and unclear results are named; the others gave an inactive call; ! = not active in a repeat. Hits are enriched below; roughly 1.8% of the tested compounds scored in any of these assays.

O=S1(=O)CCOCC(Cc2ccccc2)N1Cc1cccc(Cl)c1 (stereo unspecified)	none (no result: PriA SSB inh, VHR inh abs, PfHsp40 rescue)
Cn1c(=O)c2c(nc(NCc3ccc4c(c3)OCO4)n2Cc2ccccc2Cl)n(C)c1=O	none
CC(=O)N1CCc2ccc(NC(=O)Cc3cccc4ccccc34)cc2C1	none (no result: VHR inh abs, Sa ugtP lethal, Sa RN4220 lethal, Mtb hypoxia inh, PfHsp40 rescue)
Cc1ccc2nc3c(cc(C(=O)NC4CCCC4)c(=N)n3C3CCCCC3)c(=O)n2c1	VHR inh abs 58, PfHsp40 rescue inconclusive
Cc1nn(-c2ccccc2)c(C)c1C=NNc1nc2ccccc2[nH]1	PriA SSB inh 56.0 (no result: VHR inh abs, PfHsp40 rescue)
O=C(COc1ccc(-c2nnco2)cc1)NC1CCS(=O)(=O)C1 (stereo unspecified)	PfHsp40 rescue 31 (no result: VHR inh abs)
CCN1CCN(Cc2ccc(NC(=O)c3cc(NC(=O)c4cc5cccc(OC)c5o4)cc(OC)c3)cc2C(F)(F)F)CC1	PriA SSB inh 73
N#C/C(=C(/O)COC(=O)Cc1c[nH]c2ccccc12)c1nc2ccccc2[nH]1	PfHsp40 rescue 80.1 (no result: PriA SSB inh, Sa ugtP lethal, Sa RN4220 lethal, Mtb hypoxia inh)
O=C(/C=C/c1ccccc1Cl)c1ccc(O)cc1	PfHsp40 rescue inconclusive
Nc1cc2nsnc2cc1Br	VHR inh abs 52.4 (no result: Sa ugtP lethal, Sa RN4220 lethal, Mtb hypoxia inh)
CC(C)CN(C(=O)c1cccc(S(=O)(=O)N2CCN(Cc3ccccc3)CC2)c1)C1CCS(=O)(=O)C1 (stereo unspecified)	PfHsp40 rescue 346.9 (no result: VHR inh abs)
Cc1[nH]c(N=Nc2ccccc2)nc1N=Nc1ccccc1	PfHsp40 rescue 80 (no result: Sa ugtP lethal, Sa RN4220 lethal, Mtb hypoxia inh)
CC(=O)Nc1ccc(Sc2ccc([N+](=O)[O-])o2)cc1	PfHsp40 rescue 54 (not shown: VHR inh abs, Mtb hypoxia inh)
O=C(CN1CC(=O)Oc2ccccc21)OCC(=O)c1ccc(F)cc1	PriA SSB inh 77
CCCC(C(=O)c1ccccc1)n1cncn1 (stereo unspecified)	none (no result: Mtb hypoxia inh)
O=C(Cn1cccc1)Nc1cc(-n2cccn2)ncn1	none (no result: VHR inh abs, Sa ugtP lethal, Sa RN4220 lethal, Mtb hypoxia inh, PfHsp40 rescue)
CN(C)CCCN(C(=O)c1ccc(C(=O)c2ccccc2)cc1)c1nc2ccc(F)cc2s1	none
COCCN1CCCc2ccc(NC(=O)c3ccccc3C)cc21	none (no result: VHR inh abs, Sa ugtP lethal, Sa RN4220 lethal, Mtb hypoxia inh, PfHsp40 rescue)
Clc1ccc(C(c2ccccc2Cl)C(Cl)Cl)cc1 (stereo unspecified)	Sa ugtP lethal 93 (no result: VHR inh abs)
CC=C(C)C(=O)OC1c2c(ccc3ccc(=O)oc23)OC1C(C)(C)OC(=O)C(C)=CC (stereo unspecified)	Sa ugtP lethal 97 (no result: PriA SSB inh, VHR inh abs, PfHsp40 rescue)
CCc1nnc(C2CCN(C(=O)c3cccs3)CC2)s1	none (no result: VHR inh abs, Sa ugtP lethal, Sa RN4220 lethal, Mtb hypoxia inh, PfHsp40 rescue)
O=c1c2ccccc2nc(/C=C/c2ccccc2)n1-c1ccccc1O	Sa ugtP lethal 97, Sa RN4220 lethal 96
Nc1cc(N)nc(SCC(=O)Nc2ccc3c(c2)OCO3)n1	VHR inh abs 53
N/C(=N\N=Cc1ccc(Br)cc1)NN=Cc1ccc(Br)cc1	Sa ugtP lethal 100, Sa RN4220 lethal 101 (no result: PriA SSB inh, VHR inh abs, PfHsp40 rescue)
Cc1cc(C)c2sc(N(CCN(C)C)C(=O)c3ccc4ccccc4c3)nc2c1	PriA SSB inh 43!
COc1ccc(N2CC(C(=O)N3CCN(c4ccccc4F)CC3)CC2=O)cc1 (stereo unspecified)	none
CCCCCCCN(C(=O)CCl)c1cccc(C)c1	Sa ugtP lethal 87
c1ccc(-c2nc(NCc3cccnc3)c3oc4ccccc4c3n2)cc1	PfHsp40 rescue 48.0
Nc1ccccc1Nc1cccc(C(F)(F)F)c1	PriA SSB inh 43
COc1ccc(C(=O)NNC(=S)NC(=O)c2ccc(F)cc2)cc1Br	Sa ugtP lethal 85 (no result: VHR inh abs, PfHsp40 rescue)
CCCCCCCCn1c(NS(=O)(=O)c2ccccc2)c(S(=O)(=O)c2ccccc2)c2nc3ccccc3nc21	PriA SSB inh 60 (no result: VHR inh abs, Sa ugtP lethal, Sa RN4220 lethal, Mtb hypoxia inh, PfHsp40 rescue)
C/C(=N\Nc1nccnc1Cl)c1c(F)c(F)c(F)c(F)c1F	PfHsp40 rescue 59 (no result: PriA SSB inh, Sa ugtP lethal, Sa RN4220 lethal, Mtb hypoxia inh)
Cc1ccccc1OCC(=O)OCC(=O)c1ccc(OC(=O)c2ccccc2)cc1	PriA SSB inh 67
O=C(NNC(=S)NC(=O)c1cccnc1)c1ccc(F)cc1	none
CCOc1ccccc1CN1CCNC(=O)C1CC(=O)NC1CCCCCC1 (stereo unspecified)	none
O=C(OCc1ccc([N+](=O)[O-])cc1)C1CCN(S(=O)(=O)c2cccc3cccnc23)CC1	none (no result: VHR inh abs, Sa ugtP lethal, Sa RN4220 lethal, Mtb hypoxia inh, PfHsp40 rescue)
Cc1cccc(NC(=S)NNC(=O)c2csc3c2CCC(C)C3)c1 (stereo unspecified)	PfHsp40 rescue 104
COc1ccc(OC)c(CCNC(=O)C(C)n2nc(C)c3c(C)n(-c4ccccc4)nc3c2=O)c1 (stereo unspecified)	none
O=C(O)c1ccc(/C=C/c2nc3ccccc3c(=O)n2-c2ccc(Br)cc2)cc1	PfHsp40 rescue inconclusive
FC(F)(F)c1ccc(CSc2nccn2-c2ccccc2)cc1	PriA SSB inh 47.6 (no result: Mtb hypoxia inh)
CN(c1ccc(O)cc1)S(=O)(=O)c1ccc2ccccc2c1	none
COc1ccc(C(c2c(C)[nH]c3ccccc23)c2c(C)[nH]c3ccccc23)c(OC)c1	none (no result: VHR inh abs, Sa ugtP lethal, Sa RN4220 lethal, Mtb hypoxia inh, PfHsp40 rescue)
O=C(CCCS(=O)(=O)c1ccc(Cl)cc1)Nc1nc(-c2ccccn2)cs1	PriA SSB inh 33.0 (no result: VHR inh abs, Sa ugtP lethal, Sa RN4220 lethal, Mtb hypoxia inh, PfHsp40 rescue)
Cc1c(CCOC(=O)CC23CC4CC(CC(C4)C2)C3)sc[n+]1Cc1ccccc1	Sa ugtP lethal 100.0
CC(=NNC(=O)c1nnn(-c2nonc2N)c1-c1ccccc1)c1ccccc1O	none (no result: VHR inh abs, Sa ugtP lethal, Sa RN4220 lethal, Mtb hypoxia inh, PfHsp40 rescue)

Screens (PubChem)
